Results filed as inconclusive are left out. Active and inactive are the calls of the source. Rule for the calls, unless noted: active = hit-call score of the fitted dose curve at least 0.9, where 1 is the maximum; inactive = score below 0.9.
Columns and labels:
[1] = ATG_M_06_TRANS: Attagene TRANS-FACTORIAL HepG2 Assay for M06 Transcription Factor (Internal Marker) (AID 2282983; active = hit-call score of the fitted dose curve at least 0.9, where 1 is the maximum;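 note: reporter transcript level by RT-PCR then capillary electrophoresis fluorescence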); details: HepG2 Attagene TRANS M06 internal marker reporter
Procedure, shortened: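 Internal-marker background readout from a multiplexed TRANS reporter system in HepG2; 24 h dosing; mRNA induction quantified by RT-PCR plus capillary electrophoresis fluorescence; DMSO as negative control and baseline.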

[2] = target: Nuclear receptor subfamily 4 group A member 2 (Homo sapiens) (UniProt P43354); test: ATG_NURR1_TRANS: Attagene TRANS-FACTORIAL HepG2 Assay for human Nuclear Receptor Related Protein 1 (NURR1) (AID 2282985; active = hit-call score of the fitted dose curve at least 0.9, where 1 is the maximum); details: HepG2 Attagene TRANS reporter, mRNA readout
Procedure, shortened: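 HepG2 / transient MRTU transfection / 24 h compound exposure / RT-PCR + CE fluorescence of reporter mRNA / gain-of-signal vs DMSO.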

[3] = target: Nuclear respiratory factor 1 (Homo sapiens) (UniProt Q16656); test: ATG_NRF1_CIS: Attagene CIS-FACTORIAL HepG2 Assay for human Nuclear Respiratory Factor 1 (NRF1) Orphan Gene (AID 2282987); details: HepG2 NRF1 cis-element reporter, Attagene multiplex; actives raise or lower the signal
Procedure, shortened: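 Reporter mRNA induction or loss in HepG2 cells after 24 h dosing; cis-regulated reporter constructs report endogenous transcription-factor activity. Quantified by RT-PCR/capillary electrophoresis fluorescence, DMSO-referenced.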

[4] = ATG_NFI_CIS: Attagene CIS-FACTORIAL HepG2 Assay for human Nuclear Factor I (NFI) (AID 2282989); details: HepG2 cis-regulatory reporter, NFI response element transcription; actives raise or lower the signal
Procedure, shortened: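 HepG2, transient MRTU, 24 h exposure; RNA→cDNA→PCR→FAM label→HpaI→CE fluorescence. Bidirectional fit, DMSO = baseline.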

[5] = target: Myc proto-oncogene protein (Homo sapiens) (UniProt P01106); test: ATG_Myc_CIS: Attagene CIS-FACTORIAL HepG2 Assay for human Myelocytomatosis (Myc) Proto-Oncogene Transcription Factor (AID 2282990); details: HepG2, Attagene cis-reporter transcription factor activity; actives raise or lower the signal
Procedure, shortened: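 Transiently transfected HepG2 cells bearing cis-promoter reporter units for endogenous transcription factors; 24 h exposure. Reporter mRNA measured by RT-PCR, 6-FAM primer extension, HpaI cut and capillary electrophoresis; bidirectional fit relative to DMSO.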

[6] = ATG_NRF2_ARE_CIS: Attagene CIS-FACTORIAL HepG2 Assay for human Nuclear Factor Erythroid 2 Related Factor 2 (NFR2) response to Antioxidant Response Elements (ARE) (AID 2282992); details: HepG2 Attagene ARE/NRF2 reporter, transcription factor activity; actives raise or lower the signal;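 for AC50: reporter mRNA level measured by RT-PCR and capillary electrophoresis fluorescence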
Procedure, shortened: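 HepG2 cells transiently transfected with multiplexed cis-element reporter constructs, 24 h after chemical dosing; reporter mRNA quantified by RT-PCR, fluorescent primer extension, HpaI digestion and capillary electrophoresis. Bidirectional fit relative to DMSO.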

[7] = target: Transcriptional activator Myb (Homo sapiens) (UniProt P10242); test: ATG_Myb_CIS: Attagene CIS-FACTORIAL HepG2 Assay for human Myeloblastosis (Myb) Proto-Oncogene Transcription Factor (AID 2282986); details: HepG2 Attagene CIS-FACTORIAL Myb reporter transcription; actives raise or lower the signal
Procedure, shortened: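 Using HepG2 liver cells bearing transiently transfected cis-promoter reporter constructs, the assay measures induction or loss of reporter mRNA after 24 hours of dosing. Detection used fluorescently labeled RT-PCR products separated by capillary electrophoresis.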

[8] = ATG_NF_kB_CIS: Attagene CIS-FACTORIAL HepG2 Assay for human Nuclear Factor Kappa B (NF-kB) (AID 2282991); details: HepG2 Attagene cis-factorial NF-kB reporter mRNA; actives raise or lower the signal
Procedure, shortened: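 DMSO served as negative control and baseline for bidirectional curve fitting. Transiently transfected HepG2 cells were dosed for 24 h, then reporter transcripts were measured by RT-PCR with capillary electrophoresis detection.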

[9] = ATG_M_32_TRANS: Attagene TRANS-FACTORIAL HepG2 Assay for M32 Transcription Factor (Internal Marker) (AID 2282984; active = hit-call score of the fitted dose curve at least 0.9, where 1 is the maximum;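 note: transcript level of a background control reporter unit measured by RT-PCR and capillary electrophoresis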); details: HepG2 Attagene TRANS M32 internal marker reporter
Procedure, shortened: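 Capillary electrophoresis of 6-FAM-labelled reporter fragments gives the signal; data fitted for gain over DMSO negative control. Source: HepG2 cells bearing transient multiple reporter transcription units, 24 h exposure.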

[10] = ATG_Oct_MLP_CIS: Attagene CIS-FACTORIAL HepG2 Assay for human Octamer-Binding Transcription Factor (Oct) (AID 2282993); details: HepG2 Attagene cis-factorial Oct reporter, mRNA; actives raise or lower the signal
Procedure, shortened: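 Multiplexed cis-reporter assay in human liver HepG2 cells, 24 h incubation. Reporter RNA amplified and labelled, then resolved by capillary electrophoresis; DMSO serves as negative control and baseline.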

Sequence of Myc proto-oncogene protein (Homo sapiens) (P01106 whole entry, looked up): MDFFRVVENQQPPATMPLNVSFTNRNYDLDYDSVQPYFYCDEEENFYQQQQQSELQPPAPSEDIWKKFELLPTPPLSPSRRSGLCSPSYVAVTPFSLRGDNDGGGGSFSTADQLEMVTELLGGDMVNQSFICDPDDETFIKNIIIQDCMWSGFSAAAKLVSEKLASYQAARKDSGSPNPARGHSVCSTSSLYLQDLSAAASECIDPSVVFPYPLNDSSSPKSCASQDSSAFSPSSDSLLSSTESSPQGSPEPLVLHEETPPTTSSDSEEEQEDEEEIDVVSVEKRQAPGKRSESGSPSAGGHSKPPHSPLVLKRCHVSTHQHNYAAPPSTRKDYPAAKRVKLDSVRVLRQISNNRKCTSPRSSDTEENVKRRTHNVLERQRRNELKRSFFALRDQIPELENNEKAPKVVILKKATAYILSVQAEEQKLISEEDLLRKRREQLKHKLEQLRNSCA
Sequence of Nuclear respiratory factor 1 (Homo sapiens) (Q16656 whole entry, looked up): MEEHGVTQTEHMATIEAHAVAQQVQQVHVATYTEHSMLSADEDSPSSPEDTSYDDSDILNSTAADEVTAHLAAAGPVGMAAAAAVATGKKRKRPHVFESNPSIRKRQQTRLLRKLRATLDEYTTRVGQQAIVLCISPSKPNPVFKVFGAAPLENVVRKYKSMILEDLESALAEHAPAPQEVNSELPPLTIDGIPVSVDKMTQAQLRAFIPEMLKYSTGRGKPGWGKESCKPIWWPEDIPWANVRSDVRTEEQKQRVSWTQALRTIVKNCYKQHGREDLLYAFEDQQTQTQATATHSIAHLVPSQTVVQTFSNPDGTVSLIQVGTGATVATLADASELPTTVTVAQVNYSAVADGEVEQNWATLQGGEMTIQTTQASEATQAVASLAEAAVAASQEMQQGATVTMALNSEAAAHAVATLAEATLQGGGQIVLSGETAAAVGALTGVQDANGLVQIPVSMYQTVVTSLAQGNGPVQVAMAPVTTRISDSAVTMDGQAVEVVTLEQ
Sequence of Nuclear receptor subfamily 4 group A member 2 (Homo sapiens) (P43354 whole entry, looked up): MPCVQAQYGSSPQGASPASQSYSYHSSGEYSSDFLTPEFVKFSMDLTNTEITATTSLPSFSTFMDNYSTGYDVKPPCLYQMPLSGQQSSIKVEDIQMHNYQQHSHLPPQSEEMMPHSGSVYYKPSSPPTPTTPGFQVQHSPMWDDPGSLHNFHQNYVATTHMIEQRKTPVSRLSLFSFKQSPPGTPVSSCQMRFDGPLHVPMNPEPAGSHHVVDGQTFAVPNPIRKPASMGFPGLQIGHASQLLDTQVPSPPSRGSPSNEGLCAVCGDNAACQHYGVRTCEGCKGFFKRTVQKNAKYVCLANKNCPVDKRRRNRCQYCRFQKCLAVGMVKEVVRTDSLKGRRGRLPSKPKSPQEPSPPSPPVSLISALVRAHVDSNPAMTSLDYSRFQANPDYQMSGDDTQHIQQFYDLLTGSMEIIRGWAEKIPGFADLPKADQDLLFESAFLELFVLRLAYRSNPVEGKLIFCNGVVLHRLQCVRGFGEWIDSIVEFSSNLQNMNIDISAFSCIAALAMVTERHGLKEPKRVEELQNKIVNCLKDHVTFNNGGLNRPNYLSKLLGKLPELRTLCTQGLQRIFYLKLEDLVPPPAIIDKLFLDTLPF
Sequence of Transcriptional activator Myb (Homo sapiens) (P10242 whole entry, looked up): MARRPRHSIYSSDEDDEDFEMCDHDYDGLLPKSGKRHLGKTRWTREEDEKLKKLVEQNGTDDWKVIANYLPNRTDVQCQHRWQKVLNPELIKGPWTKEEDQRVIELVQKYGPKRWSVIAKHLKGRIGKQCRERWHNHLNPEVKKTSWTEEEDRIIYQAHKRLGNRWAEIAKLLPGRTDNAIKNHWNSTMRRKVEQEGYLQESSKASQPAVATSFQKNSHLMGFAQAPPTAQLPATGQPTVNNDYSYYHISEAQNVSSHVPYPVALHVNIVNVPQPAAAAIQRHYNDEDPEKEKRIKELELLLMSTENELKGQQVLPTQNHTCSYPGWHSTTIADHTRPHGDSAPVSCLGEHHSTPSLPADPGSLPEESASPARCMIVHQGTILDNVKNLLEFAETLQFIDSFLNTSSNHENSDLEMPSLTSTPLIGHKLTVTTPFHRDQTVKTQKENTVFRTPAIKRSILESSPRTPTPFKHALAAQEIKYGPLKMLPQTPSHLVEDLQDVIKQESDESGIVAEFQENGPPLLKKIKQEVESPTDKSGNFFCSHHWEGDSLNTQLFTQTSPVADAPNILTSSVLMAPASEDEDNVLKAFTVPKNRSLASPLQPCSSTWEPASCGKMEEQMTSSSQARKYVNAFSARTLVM

O=c1n(CC2CO2)c(=O)n(CC2CO2)c(=O)n1CC1CO1 (stereo not given)
outcome [1]: inactive | outcome [2]: inactive | outcome [3]: inactive | AC50 [4]: 47 µM (active) | AC50 [5]: 58.4 µM (active) | AC50 [6]: 7.56 µM (active)

CNS(=O)(=O)c1cc(C(=O)N2CCC(CCN3C4CCC3CC(n3c(C)nc5ccccc53)C4)(c3cccc(F)c3)CC2)c(Cl)cc1F (stereo not given)
outcome [1]: inactive | outcome [2]: inactive | outcome [7]: inactive | outcome [3]: inactive | outcome [4]: inactive | outcome [5]: inactive | AC50 [6]: 2.71 µM (active)

CCN(C(=O)c1cc(C)cc(OC[C@H](C)Nc2ccncc2)c1)C(C)C
outcome [1]: inactive | outcome [2]: inactive | outcome [7]: inactive | outcome [3]: inactive | outcome [4]: inactive | outcome [5]: inactive | outcome [8]: inactive | AC50 [6]: 8.92 µM (active)

CCNc1ccccc1
outcome [1]: inactive | outcome [2]: inactive | outcome [3]: inactive | outcome [4]: inactive | outcome [5]: inactive | outcome [6]: inactive

CCc1cc(SCc2sc(-c3ccc(C(F)(F)F)cc3)nc2CN2CCN(c3ccc(OC)cc3)CC2)ccc1OCC(=O)O
outcome [1]: inactive | outcome [9]: inactive | outcome [2]: inactive | outcome [7]: inactive | outcome [3]: inactive | outcome [4]: inactive | outcome [5]: inactive | AC50 [6]: 4.51 µM (active)

COCCOCCOCCOC
outcome [1]: inactive | outcome [2]: inactive | outcome [7]: inactive | outcome [3]: inactive | outcome [4]: inactive | outcome [5]: inactive | outcome [8]: inactive | outcome [6]: inactive

O=C1CCCCCN1
outcome [1]: inactive | outcome [2]: inactive | outcome [3]: inactive | outcome [4]: inactive | outcome [5]: inactive | outcome [8]: inactive | outcome [6]: inactive

Nc1cccc(N)c1
outcome [1]: inactive | outcome [2]: inactive | outcome [3]: inactive | outcome [4]: inactive | outcome [5]: inactive | outcome [6]: inactive | outcome [10]: inactive

CN(C)c1ccc(Cc2ccc(N(C)C)cc2)cc1
outcome [1]: inactive | AC50 [2]: 49.1 µM (active) | outcome [7]: inactive | outcome [3]: inactive | AC50 [4]: 180 µM (active) | outcome [5]: inactive | AC50 [6]: 78.2 µM (active) | AC50 [10]: 56.7 µM (active)

Cn1cnc([N+](=O)[O-])c1Sc1ncnc2nc[nH]c12
outcome [1]: inactive | outcome [3]: inactive | outcome [4]: inactive | outcome [5]: inactive | AC50 [6]: 29.5 µM (active)

COC(=O)c1ccccc1O
outcome [1]: inactive | outcome [2]: inactive | outcome [3]: inactive | outcome [4]: inactive | outcome [5]: inactive | outcome [6]: inactive | AC50 [10]: 59.6 µM (active)

CN(C)c1ccc(N=NS(=O)(=O)O)cc1
outcome [1]: inactive | outcome [7]: inactive | outcome [3]: inactive | outcome [4]: inactive | outcome [5]: inactive | AC50 [6]: 54 µM (active) | AC50 [10]: 130 µM (active)

C1=CCCC=CCCC=CCC1
outcome [1]: inactive | outcome [7]: inactive | outcome [3]: inactive | outcome [4]: inactive | outcome [5]: inactive | outcome [8]: inactive | AC50 [6]: 159 µM (active) | outcome [10]: inactive

O=C(OC[C@H]1O[C@@H](OC(=O)c2cc(O)c(O)c(OC(=O)c3cc(O)c(O)c(O)c3)c2)[C@H](OC(=O)c2cc(O)c(O)c(OC(=O)c3cc(O)c(O)c(O)c3)c2)[C@@H](OC(=O)c2cc(O)c(O)c(OC(=O)c3cc(O)c(O)c(O)c3)c2)[C@@H]1OC(=O)c1cc(O)c(O)c(OC(=O)c2cc(O)c(O)c(O)c2)c1)c1cc(O)c(O)c(OC(=O)c2cc(O)c(O)c(O)c2)c1
outcome [1]: inactive | outcome [7]: inactive | outcome [3]: inactive | outcome [4]: inactive | outcome [5]: inactive | outcome [6]: inactive | outcome [10]: inactive

O=P(OC(CCl)CCl)(OC(CCl)CCl)OC(CCl)CCl
outcome [1]: inactive | AC50 [2]: 32 µM (active) | outcome [3]: inactive | AC50 [4]: 187 µM (active) | AC50 [5]: 143 µM (active) | outcome [6]: inactive | AC50 [10]: 103 µM (active)

O=C(O)CC(O)C(=O)O (stereo not given)
outcome [1]: inactive | outcome [3]: inactive | outcome [4]: inactive | outcome [5]: inactive | outcome [6]: inactive | outcome [10]: inactive

COCCOc1cc2cc(C(=O)NC3CCN(C(C)C)CC3)n(CC(=O)Nc3ccc(Cl)cn3)c2cn1
outcome [1]: inactive | outcome [3]: inactive | outcome [4]: inactive | outcome [5]: inactive | AC50 [6]: 72.9 µM (active) | AC50 [10]: 119 µM (active)

CC(C)CCO
outcome [1]: inactive | outcome [7]: inactive | outcome [3]: inactive | outcome [4]: inactive | outcome [5]: inactive | outcome [8]: inactive | outcome [6]: inactive | outcome [10]: inactive

CC(C)=CCC/C(C)=C/CO
outcome [1]: inactive | outcome [7]: inactive | outcome [3]: inactive | outcome [4]: inactive | outcome [5]: inactive | outcome [6]: inactive | outcome [10]: inactive

CCCCC(CC)COC(=O)c1ccc(C(=O)OCC(CC)CCCC)cc1 (stereo not given)
outcome [1]: inactive | outcome [3]: inactive | outcome [4]: inactive | outcome [5]: inactive | outcome [6]: inactive

CC(C)=CCCC(C)CCO (stereo not given)
outcome [1]: inactive | outcome [7]: inactive | outcome [3]: inactive | outcome [4]: inactive | outcome [5]: inactive | outcome [8]: inactive | AC50 [6]: 134 µM (active)

Source: PubChem BioAssay (EPA / NIEHS)
